Test systems include NCI-H23 lung; NCI-H226 lung; NCI-H322M lung; HOP-62 NSCLC; NCI-H460 lung; HOP-92 NSCLC; NCI-H522 lung; A549/ATCC NSCLC; 786-0 renal; COLO 205 colon.
Assay in all cases: NCI-60 one-dose screen, 48 h (100 = growth as untreated, 0 = no growth, -100 = all killed)
Conditions in all cases: 10 µM unless noted

This is part of a sample that, as a whole, favours compounds with a hit. Of some 83,000 tested, about 20% had one in any assay.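 Cell lines were cultured in 96-well plates, exposed to a single compound concentration, and assessed for percent growth 48 hours later.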 Unmarked numbers belong to inactive results. The source made the active and inactive calls. The calls were made as follows: active = growth percent below 10; inactive = the rest.

Take `CN(C)c1ccc(-c2nc(-c3ccccc3)c(-c3ccccc3)[nH]2)cc1`: the growth is 92.2% in the test with NCI-H23 lung; 106% in the test on NCI-H226 lung; 85.9% with NCI-H322M lung; 100% in the test with HOP-62 NSCLC; 88.9% with NCI-H460 lung; 52.2% with HOP-92 NSCLC. For the same molecule, the growth was 77.4% in the test with NCI-H522 lung, 99.5% in the test with A549/ATCC NSCLC, 94.6% in the test with 786-0 renal and 129% with COLO 205 colon.
Regarding `N#Cc1cccc(C2C3=C(COC3=O)N(CCO)c3cc4c(cc32)CCC4)c1` (stereo not given), the growth with NCI-H23 lung was 23.3%; in the test on NCI-H226 lung, 28.4%; in the test with NCI-H322M lung it was 34.2%; in the test on HOP-62 NSCLC, 26.3%; with NCI-H460 lung, 3.78% (active); in the test with HOP-92 NSCLC, 43%. For the same molecule, the growth was -3.91% (active) with NCI-H522 lung, 12.3% in the test on A549/ATCC NSCLC, 24% with 786-0 renal and -26.1% (active) in the test with COLO 205 colon.
Turning to `Nc1[nH]c(=S)nc2oc(-c3ccccc3)c(-c3ccccc3)c12`, the growth in the test on NCI-H23 lung is 94.5%; in the test with NCI-H226 lung, 107%; in the test on NCI-H322M lung it was 105%; in the test with HOP-62 NSCLC it was 86.6%; with NCI-H460 lung, 113%; in the test with HOP-92 NSCLC, 102%. The growth is 94.8% in the test with NCI-H522 lung, 98.1% with A549/ATCC NSCLC, 103% with 786-0 renal and 121% with COLO 205 colon.
`COc1ccc(/C=C/C(=O)c2ccc(NC(=O)CSc3nc4c([nH]3)c(=O)n(C)c(=O)n4C)cc2)cc1OC`: the growth is 93% with NCI-H23 lung; 81.1% in the test with NCI-H226 lung; 81% in the test with NCI-H322M lung; 89.5% with HOP-62 NSCLC; 94.6% in the test on NCI-H460 lung; 73.2% in the test with HOP-92 NSCLC. Moreover, the growth was 96.8% in the test on NCI-H522 lung, 87.7% in the test with A549/ATCC NSCLC, 82.3% with 786-0 renal and 117% in the test with COLO 205 colon.
Take `Cc1ccc(Cl)cc1NC(=O)c1sc2nc3c(cc2c1N)C(=O)CCC3`: the growth in the test with NCI-H23 lung is 63%; in the test on NCI-H226 lung, 88.3%; in the test with NCI-H322M lung it was 95.7%; in the test on HOP-62 NSCLC, 60.9%; with NCI-H460 lung, 28.1%; in the test on HOP-92 NSCLC, 56.9%. Besides, the growth in the test with NCI-H522 lung is 22.9%; with A549/ATCC NSCLC, 53.9%; in the test on 786-0 renal, 89.3%; in the test with COLO 205 colon, 39.7%.
`CCCCNC(=O)c1cc([N+](=O)[O-])cc(C2CCCCC2)c1O`: the growth in the test with NCI-H23 lung was 8.28% (active); in the test with NCI-H226 lung, 29.5%; in the test with NCI-H322M lung it was 55.3%; in the test on HOP-62 NSCLC, 57.7%; with NCI-H460 lung, 30%; with HOP-92 NSCLC it was -13.6% (active). The growth in the test with NCI-H522 lung was 25.4%; in the test with A549/ATCC NSCLC, 32%; with 786-0 renal it was 40.7%; in the test on COLO 205 colon, 56.4%.
Turning to `O=C1/C(=C/c2ccccc2F)CN(C(=O)C(Cl)Cl)C/C1=C\c1ccccc1F`, the growth in the test on NCI-H23 lung is -33.2% (active); in the test with NCI-H226 lung, 39.4%; in the test with NCI-H322M lung, -18.5% (active); in the test on HOP-62 NSCLC, 13.8%; with NCI-H460 lung, -74.2% (active); in the test with HOP-92 NSCLC, -27.9% (active). Also, the growth in the test on NCI-H522 lung was -49.8% (active); in the test with A549/ATCC NSCLC, -2.28% (active); with 786-0 renal it was -71.9% (active); with COLO 205 colon it was -57.6% (active).
For `COc1cc2c(cc1OCCCCN1CCN(C(=S)SCCC(C#N)(c3ccccc3)c3ccccc3)CC1)N=C[C@@H]1CCCN1C2=O`, the growth with NCI-H23 lung is -33.8% (active); in the test on NCI-H226 lung it was -44.2% (active); in the test on NCI-H322M lung it was -81.1% (active); in the test on HOP-62 NSCLC it was 7.67% (active); with NCI-H460 lung, -73.9% (active); in the test on HOP-92 NSCLC, -72.4% (active). Further, the growth in the test on NCI-H522 lung was -54.1% (active); in the test on A549/ATCC NSCLC it was -32.1% (active); in the test on 786-0 renal, -85.2% (active); with COLO 205 colon, -7.95% (active).
As to `Cc1ccc(/C=C/C(=O)Nc2ncc(Cc3ccc(F)cc3)s2)o1`, the growth in the test on NCI-H23 lung is 75.2%; in the test with NCI-H226 lung, 85.8%; with NCI-H322M lung, 59.4%; with HOP-62 NSCLC it was 55.1%; with NCI-H460 lung, 30.4%; with HOP-92 NSCLC it was 77.8%. For the same molecule, the growth in the test with NCI-H522 lung is 38%; in the test on A549/ATCC NSCLC, 49%; with 786-0 renal, 66.5%; in the test on COLO 205 colon, 31.8%.
For the molecule `C=Cc1cnc(Nc2ccc(OC)cc2)nc1NCCCNC(=O)C1CCC1`, the growth in the test on NCI-H23 lung was 45.2%; in the test on NCI-H226 lung, 46.5%; in the test with NCI-H322M lung, 68.8%; in the test with HOP-62 NSCLC, 40.7%; with NCI-H460 lung, 34.5%; with HOP-92 NSCLC, 55.4%. The growth was 47.9% in the test with NCI-H522 lung, 32.4% in the test with A549/ATCC NSCLC, 44.3% with 786-0 renal and 44.8% in the test on COLO 205 colon.
For the molecule `COc1ccc(/C=C/C(c2cc(OC)c(OC)c(OC)c2)n2cncn2)cc1` (stereo not given), the growth with NCI-H23 lung was 67%; in the test on NCI-H226 lung it was 76%; in the test on NCI-H322M lung, 61.2%; in the test with HOP-62 NSCLC, 41.8%; with NCI-H460 lung it was 22.1%; with HOP-92 NSCLC, 40.3%. For the same molecule, the growth with NCI-H522 lung was 28.4%; in the test on A549/ATCC NSCLC, 35.5%; with 786-0 renal it was 39.6%; in the test with COLO 205 colon it was 30.7%.
`CCN1CCN(CCNc2nccc(-c3c(-c4ccc(F)c(OC)c4)nc4sccn34)n2)S1(=O)=O`: the growth is 78.2% in the test on NCI-H23 lung; 109% in the test with NCI-H226 lung; 83.4% in the test on NCI-H322M lung; 87.7% in the test on HOP-62 NSCLC; 56.1% in the test with NCI-H460 lung; 54.4% in the test with HOP-92 NSCLC. Further, the growth in the test on NCI-H522 lung was 63%; in the test with A549/ATCC NSCLC it was 73.3%; in the test on 786-0 renal, 102%; in the test on COLO 205 colon it was 62.3%.
On to `COC(=O)c1nc(-c2ccccc2)oc1S(=O)(=O)NCC(c1ccc(Cl)cc1)N1CCOCC1` (stereo not given), for which the growth in the test with NCI-H23 lung is 89.1%; with NCI-H226 lung, 90.7%; in the test on NCI-H322M lung, 98.3%; in the test with HOP-62 NSCLC, 96.3%; in the test on NCI-H460 lung, 87.2%; in the test with HOP-92 NSCLC, 70.9%. Moreover, the growth in the test on NCI-H522 lung is 23.8%; in the test on A549/ATCC NSCLC, 90.5%; in the test on 786-0 renal, 51.9%; with COLO 205 colon it was 78.1%.
